In the library only some 6% were active in any assay of this set; here they are far more common.
Tau fibril ThT: qHTS for Inhibitors of Tau Fibril Formation, Thioflavin T Binding; Microtubule-associated protein tau (Homo sapiens), P10636; recombinant tau K18 P301L, heparin-induced fibrillization, ThT fluorescence; Potency, µM (highest dose often 57.4 µM), for the others: at the top dose activity, negative = inhibition, actives largely listed as inhibitors; 2.1% of 270,000 active; AID 1460, 2008; note: nearly all actives have a fitted effect of over 55% in size
Target sequence (P10636 561-689 P618L limits assumed): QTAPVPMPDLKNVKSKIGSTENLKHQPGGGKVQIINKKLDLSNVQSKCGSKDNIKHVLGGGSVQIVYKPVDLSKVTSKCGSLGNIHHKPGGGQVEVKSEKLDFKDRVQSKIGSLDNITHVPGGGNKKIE
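Heparin-induced (20 uM) aggregation of recombinant human K18 P301L tau, 15 uM unlabeled with 0.24 uM labeled, pH 7 acetate buffer, 6 hr at 37 C with compound. Fibrils quantified by 30 uM ThT fluorescence after 1 hr ambient incubation.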
PLK1 PBD inh: qHTS for Inhibitors of PLK1-PDB (polo-like kinase 1 - polo-box domain): Primary Screen. Serine/threonine-protein kinase PLK1 (Homo sapiens), P53350. Plk1 PBD binding of FITC phosphopeptide, fluorescence polarization. Potency, µM, for the others: max response, negative = inhibition, usual class: inhibitors. 2.8% of 360,000 active. AID 720504, 2013; note: series mostly up to about 57 µM; nearly all actives have a fitted effect of over 65% in size
Sfp inh: qHTS Assay for Inhibitors of Bacillus subtilis Sfp phosphopantetheinyl transferase (PPTase); Biochemical Sfp PPTase activity, qHTS; Potency, µM, without a hit: largest response in the series, negative = inhibition, usual class: inhibitors; 3.5% of 310,000 active; AID 1490, 2009;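 note: the enzyme is Sfp with the accession as filed and its product quenches rhodamine fluorescence; 0% = enzyme reaction without inhibitor and -100% = no enzyme wells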
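Fluorescence-quenching assay with 15 nM Sfp, 5 uM rhodamine-CoA and 12.5 uM BHQ-2-labelled ybbR peptide in pH 7.6 Hepes/MgCl2 buffer. Enzyme was pre-incubated with compound for 15 min at room temperature. Rate was taken from the 30-min fluorescence change (525/598 nm).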
Tau fluor counter: Counterscreen qHTS for Inhibitors of Tau Fibril Formation, Fluorescence Polarization | 0.93% of 280,000 active | tau K18 P301L (four-repeat tau fragment) Alexa594 fluorescence, heparin fibrillization | Potency, µM (series often up to 57.7 µM), for the others: top-dose activity change, negative = decrease; note: nearly all actives have a fitted effect of over 55% in size
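Human K18 P301L tau (15 uM unlabeled plus 0.24 uM Alexa 594-labeled, final) in 100 mM sodium acetate pH 7 was mixed with compound and 20 uM heparin and incubated 6 hr at 37 C.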
VDR inh: Inhibitors of the vitamin D receptor (VDR): qHTS; VDR-SRC2-3 peptide fluorescence polarization, 2 h; AID 504847, 2011; Potency, µM, for inactives: max response, negative = inhibition, actives largely listed as inhibitors; 0.93% of 400,000 active
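Measured by FP: displacement of SRC2-3 coactivator peptide from VDR by library compounds, following a two-hour ambient incubation.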
Tau FP inhib: qHTS for Inhibitors of Tau Fibril Formation, Fluorescence Polarization. K18 P301L tau heparin fibrillization, Alexa594 FP, 6 h. Potency, µM (highest dose often 57.7 µM), inactives show top-dose activity, negative = inhibition, actives largely listed as inhibitors. 0.39% of 280,000 active. AID 1468, 2008; note: nearly all actives have a fitted effect of over 55% in size
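Human tau K18 […] P301L fragment, 15 uM unlabeled plus 0.24 uM Alexa 594-labeled tau (final), with compound and 20 uM heparin in 100 mM sodium acetate pH 7; 6 hr at 37 C, then Alexa 594 FP read.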
Starred values were filed as active, the others as inactive; ? = inconclusive; nt = no result shown; [ ] = remark or other dose. Calls come from the whole dose curve; as a rule, active = well fitted curve in the direction sought with a large enough effect; inconclusive = small, poorly fitted or top-dose-only effect, or another doubt; inactive = no such curve, though single readings can be large; an effect the other way counts as inactive or inconclusive. Unless noted, % is set by controls: 0 for no effect and ±100 for the full control effect; potency is the fitted concentration of half-maximal effect.

SMILES	Tau fibril ThT	PLK1 PBD inh	Sfp inh	Tau fluor counter	VDR inh	Tau FP inhib
COc1ccc(/C=C2\N=C(SC)SC2=O)cc1OC	?	2.7%	4.9%	-12.0%	-0.3%	0.1%
CC(C)(C)OC(=O)N1CCC(c2c(C(=O)NCCN3CCC(Cc4ccccc4)CC3)cnn2-c2ccccc2)CC1	?	nt	nt	-11.9%	14.8%	-7.1%
CC(NC(=O)NNC(N)=S)(C(F)(F)F)C(F)(F)F	-6.8%	-11.2%	44.7µM*	-7.3%	-10.4%	0.5%
COc1cccc(NC(=O)Cn2c(=O)n(Cc3ccc(C(=O)NCc4ccc5c(c4)OCO5)cc3)c(=O)c3ccccc32)c1	-0.9%	nt	nt	?	-16.9%	25.1µM*
O=C(Cc1ccccc1)N/N=C/c1ccc2c(c1)OCO2	13.0%	-18.2%	-0.6%	6.6%	-3.1%	9.3%
O=C(CC1C(=O)NCCN1CC1CCCCC1)NCc1cc(F)ccc1F (stereo not given)	-6.5%	3.77µM*	-2.8%	-1.4%	?	-2.2%
O=C(c1cc(C(F)(F)F)cc(C(F)(F)F)c1)N1CCC2(CC1)CCN(c1ccccn1)CC2	nt	nt	23.9%	nt	-14.4%	nt
Cc1nc2c(nnn2Cc2ccccc2Cl)c(=O)[nH]1	nt	2.7%	10.8%	nt	-5.5%	nt
CC(Oc1cccc(Cl)c1)c1ccnc2nc(/N=C/N(C)C)nn12 (stereo not given)	-3.8%	-5.3%	8.7%	2.1%	32.2%	-0.1%
c1ccc(N2CCN(c3nc4cc5c(cc4s3)OCO5)CC2)cc1	2.51µM*	26.7µM*	44.7µM*	-18.1%	?	-3.7%
COc1ccc(CC(=O)Nc2nc3ccccc3s2)cc1S(=O)(=O)N1CCOCC1	-4.4%	21.2µM*	4.3%	-26.9%	?	-10.2%
Cc1ccc(NC(=O)Cn2c(=O)n(Cc3ccc(C(=O)NCc4ccc5c(c4)OCO5)cc3)c(=O)c3ccccc32)cc1	1.9%	nt	nt	-18.1%	0.8%	31.6µM*
CN(c1ccccc1)c1nccc(=O)[nH]1	nt	-5.1%	nt	nt	-9.1%	nt
C[C@@H]1COC(=O)[C@H](Cc2ccc(F)cc2)CC/C=C\C[C@@H](CC(=O)NCCO)C(=O)N1	nt	-2.8%	nt	nt	-7.7%	nt
CN1CCN(c2ncc3nc(-c4ccc(Cl)cc4)c(=O)n(Cc4cccs4)c3n2)CC1	nt	nt	-12.4%	nt	-9.0%	nt
COc1c(C)cc(S(=O)(=O)NCCc2c(C)[nH]c3ccccc23)c(C)c1C	?	nt	nt	15.8µM*[quencher]	7.5%	?
COc1ccc(C=C(C#N)C(=O)c2ccccc2)cc1	nt	6.7µM*	nt	nt	nt	nt
Cn1cnnc1Sc1ccc(/C=C(\CCC(=O)O)c2nc3ccccc3s2)cc1[N+](=O)[O-]	5.4%	-2.5%	-14.1%	4.2%	-13.4%	4.4%
COc1ccc(Oc2nc3c(c(=O)n(C)c(=O)n3C)n2Cc2ccccc2)cc1	-8.9%	26.7µM*	6.2%	-6.6%	-16.8%	-15.0%
CCCCc1ncc(CN2CCC(n3nccc3NC(=O)c3ccccc3OC)CC2)[nH]1	nt	23.8µM*	1.4%	nt	?	nt
CCSc1nnc(NC(=O)C(C(F)(F)F)C(F)(F)F)s1	22.4µM*	13.4µM*	3.6%	-20.6%	-8.9%	?
C/C(=N\Nc1ccc(Cl)c(Cl)c1)c1ccc(-n2ccnc2)cc1	?	-3.2%	-18.7%	14.1µM*[quencher]	-0.5%	2.2%
Cc1ccc(CNC(=O)CCc2ccc(S(=O)(=O)NC3CCCCC3)cc2)cc1	1.6%	29.9µM*	7.9%	-0.5%	-22.7%	3.9%
Cc1ccc2nc(Nc3ccc(Br)cc3)nc(-c3ccccc3)c2c1	-13.2%	nt	nt	-25.9%	-14.5%	?
